# Values of other authors as cited in PubChem BioAssay AID977611.
# Hit rate of the full screen: of about 3,900 compounds, about 3,900 (100%) were called active. No cut-off is given here; in the data, nearly all actives have Kd up to about 4200 µM. So high a share suggests a set chosen from earlier hits. The list shows a part of the results. Peptide text beside a SMILES is read from it.
# Assay: PubChem AID 977611
# Conditions: PDB protein-ligand complexes, literature Kd
molecule,measurement,setting,value
CC(C)=CCNc1ncnc2c1ncn2[C@@H]1O[C@H](CO[P+](O)(O)O)[C@@H](O)[C@H]1O,Kd,"protein: 2'-deoxynucleoside 5'-phosphate N-hydrolase 1, DNPH1 (RCL), PDB entry 4kxm",2.6 µM (active)
O[C@@H]1[C@H](O)[C@@H](CO[P+](O)(O)O)O[C@H]1n1cnc2c(NCc3ccco3)ncnc21,Kd,"protein: 2'-deoxynucleoside 5'-phosphate N-hydrolase 1, DNPH1 (RCL), PDB entry 4kxn",0.8 µM (active)
O[C@@H]1[C@H](O)[C@@H](CO[P+](O)(O)O)O[C@H]1n1cnc2c(NC3CCCC3)ncnc21,Kd,"protein: 2'-deoxynucleoside 5'-phosphate N-hydrolase 1, DNPH1 (RCL), PDB entry 4kxl",0.6 µM (active)
CN(C)[C@@H](Cc1cnc[nH]1)C(=O)O,Kd,"protein: Histidine-specific methyltransferase EgtD, PDB entry 4pin",4 µM (active)
same,Kd,"protein: Histidine-specific methyltransferase EgtD, PDB entry 4pio",2 µM (active)
C=C1C/C=C/[C@H](OC)[C@H](OC(N)=O)C(=C)C[C@@H](C)[C@@H](O)[C@@H](OC)C[C@H](C)CC2=C(OC)C(=O)C(C)=C(NC1=O)C2=O,Kd,"protein: ATP-DEPENDENT MOLECULAR CHAPERONE HSP82, PDB entry 4as9",16.3 µM (active)
OCc1cn([C@H]2O[C@H](CO)[C@@H](O)[C@H](O)[C@@H]2O)nn1,Kd,"protein: Concanavalin-A ConA, PDB entry 4pf5",3.3 µM (active)
CCC(=O)O[C@H](CCOCc1ccccc1)[C@@H](C)[C@H](O)[C@@H](C)CCC(=O)[C@H](C)[C@H](OC(C)=O)[C@H](C)/C=C/N(C)C=O,Kd,"protein: Actin, alpha skeletal muscle, PDB entry 4k42",0.285 µM (active)
NC1N=C2NN=C(CC(=O)O)C(=O)C2C(=O)N1 (stereo unspecified),Kd,"protein: Dihydropteroate Synthase, PDB entry 4dai",0.11 µM (active)
O=C1NC(=O)[C@H](Cc2ccccc2)N1,Kd,"protein: Mhp1, PDB entry 2JLO",54 µM (active)
O=C1N=C(Cc2cccc(Br)c2)C(=O)N1,Kd,"protein: nucleobase-cation-symport-1 family hydantoin transporter Mhp1, PDB entry 4d1c",2 µM (active)
CCCCCCCCC(=O)c1cc(O)c(O)c(O)c1,Kd,"protein: Nuclear receptor subfamily 4 group A member 1, PDB entry 4jgv",0.27 µM (active)
C[C@]12CC(=O)[C@H]3[C@@H](CCC4=CC(=O)CC[C@@]43C)[C@@H]1CC[C@@H]2C(=O)CO,Kd,"protein: Phospholipase A2 VRV-PL-VIIIa, PDB entry 4qf7",0.0025 µM (active)
H-GALGGAKQAGAV-OH,Kd,"protein: Clumping factor A (ClfA), PDB entry 2vr3",10.5 µM (active)
H-QQHHLGGAKQAGDV-OH,Kd,"protein: FIBRONECTIN-BINDING PROTEIN A, PDB entry 4b60",3.7 µM (active)
H-FNYESTGPFTAK-OH,Kd,"protein: EH domain-containing protein 1 C-terminal domain, PDB entry 2kfh",2400 µM (active)
H-FNYESTNPFTAK-OH,Kd,"protein: EH domain-containing protein 1 C-terminal domain, PDB entry 2kff",245 µM (active)
H-KSAVTTVVNP-OH,Kd,"protein: Integrin beta-1-binding protein 1, PDB entry 4dx9",5 µM (active)
H-LESKPYNPFEEEEED-OH,Kd,"protein: C-terminal domain of EH domain-containing protein 1, PDB entry 2ksp",57 µM (active)
H-FNYESTDPFTAK-OH,Kd,"protein: EH domain-containing protein 1 C-terminal domain, PDB entry 2kfg",1200 µM (active)
COC1=CC=C2CC3C4CC5OCOC5CC4CCN3C[C@H]2[C@@H]1OC (stereo partly specified),Kd,"protein: Putative regulatory protein, PDB entry 3vw2",17.9 µM (active)
Cc1cc2c([nH]1)NC(=O)N([C@@H]1O[C@H](CO)[C@@H](O)[C@H]1O)C2,Kd,"protein: NupC family protein CNT-7C8C, PDB entry 4pd8",0.94 µM (active)
CC[C@H](C)[C@H](NC(=O)[C@H](CC(=O)O)NC(=O)[C@@H](N)CC(=O)O)C(=O)N[C@@H](CO[P+](O)(O)O)C(=O)N[C@@H](CC(C)C)C(=O)N[C@@H](CC(C)C)C(=O)N[C@@H](CCCCN)C(=O)O,Kd,"protein: human GGA1(Golgi-localizing, ?-adaptin ear homology domain, ARF-interacting) VHS domains, PDB entry 1ujk",0.27 µM (active)
H-DDISLLK-OH,Kd,"protein: human GGA1(Golgi-localizing, ?-adaptin ear homology domain, ARF-interacting) VHS domains, PDB entry 1ujj",0.8 µM (active)
Cc1nc2ccccc2c(-c2ccc3c(c2)CCCO3)c1[C@H](OC(C)(C)C)C(=O)O,Kd,"protein: Integrase IN CCD (H171T mutant), PDB entry 4tsx",10.3 µM (active)
CN(C)Cc1c[nH]c2c(CCCO)cccc12,Kd,"protein: Phospholipase A2 VRV-PL-VIIIa, PDB entry 4qgd",0.037 µM (active)
H-TNEFYA-OH,Kd,"protein: the PDZ Tandem of Syntenin 1, PDB entry 1ybo",160 µM (active)
H-DAEFRA-OH,Kd,"protein: 3D6 FAB ANTIBODY, PDB entry 4onf",0.0012 µM (active)
C[C@H](N)C(=O)N[C@@H](CO[P+](O)(O)O)C(=O)N[C@@H](CCC(N)=O)C(=O)N[C@@H](CCC(=O)O)C(=O)N[C@@H](Cc1ccc(O)cc1)C(=O)O,Kd,"protein: Mediator of DNA damage checkpoint protein 1(MDC1/NFBD1), PDB entry 2azm",2.2 µM (active)
H-TNLYML-OH,Kd,"protein: E. coli UDP-N-acetylglucosamine acyltransferase (LpxA), PDB entry 4j09",17 µM (active)
H-TYKFFEQ-OH,Kd,"protein: adaptor protein complex 4 (AP-4) mu4 subunit C-terminal domain D190A mutant, PDB entry 4mdr",40.6 µM (active)
Oc1ccc(F)cc1O,Kd,"protein: Protocatechuate 3,4-dioxygenase alpha chain 3,4-PCD, PDB entry 4whq",75 µM (active)
same,Kd,"protein: Protocatechuate 3,4-dioxygenase alpha chain 3,4-PCD, PDB entry 4whr",75 µM (active)
same,Kd,"protein: Protocatechuate 3,4-dioxygenase alpha chain 3,4-PCD, PDB entry 4whs",75 µM (active)
H-MFAAFDYIA-OH,Kd,"protein: 3-phosphoinositide-dependent protein kinase 1 PDK1, PDB entry 4rrv",0.04 µM (active)
CSCC[C@H](NC(=O)[C@@H](N)CC(=O)O)C(=O)N[C@@H](Cc1ccc(O)cc1)C(=O)N[C@@H](C)C(=O)O (H-DMYA-OH),Kd,"protein: E3 ubiquitin-protein ligase RNF31 HOIP PUB Domain, PDB entry 4p0b",0.29 µM (active)
